According to PubChem BioAssay AID2314 (National Center for Advancing Translational Sciences (NCATS), 2010):
Several values for one entry are separate records, joined by “and”; a condition that tells them apart may be missing. Equal values may be shown once. Among all 300,000 compounds or so, about 37,000 (12%) were called active. Rule as the data show it: active = max response mostly above about 13% (no sharp cut-off); inactive = mostly below about 14%. The list comes from a sample in which actives are over-represented; it also holds similar structures and randomly drawn compounds. More than one record can exist for a structure, and the calls need not agree.

Assay: Cycloheximide Counterscreen for Small Molecule Inhibitors of Shiga Toxin; also: read at 38.3 µM for the half of the compounds with a filed dose; 0% is about no effect
Settings: cell reporter, cycloheximide protein synthesis inhibition counterscreen; stronger effect = higher value

Row | SMILES | max response
1 | Cc1ccc(N(CC(=O)NC2CCCCC2)C(=O)CCCC(=O)Nc2ccccn2)c(C)c1 | -2.99% (inactive)
2 | COc1ccc(CCn2c(-c3ccco3)nc3nc4ccccc4nc32)cc1OC | 7.86% (inactive)
3 | COC(=O)c1ccc(Nc2ncnc3sccc23)cc1 | 39.2% (active)
4 | Fc1cccc(Cl)c1CSc1ccc(-c2ccco2)nn1 | 39% (active)
5 | O=C(CCl)N(Cc1cccc([N+](=O)[O-])c1)c1cccc(Cl)c1 | -0.93% (inactive)
6 | O=C1c2ccccc2C(Nc2ccc3c(c2)OCCO3)N1Cc1ccco1 (stereo not given) | 86.7% (active)
7 | CC(=O)c1c(C)[nH]c(C(=O)NCc2ccc(C)cc2)c1C | 15.3% (inactive)
8 | Cc1ccccc1NC(=O)C(C)c1ccc(-c2ccccc2)c(F)c1 (stereo not given) | -5.36% (inactive)
9 | COc1ccc(C2/C=C\CN(S(=O)(=O)c3cccs3)CC(=O)N2Cc2ccc(F)cc2)cc1 (stereo not given) | 8.73% (inactive) and 13.8% (active)
10 | O=C(Nc1cc(=O)[nH]c2ncnn12)c1ccccc1Cl | -7.22% (inactive)
11 | Cc1cc(Oc2ccccc2)nc(N2CCOCC2)n1 | 11.6% (inactive)
12 | C[C@@H]1O[C@@H](OC[C@H]2O[C@@H](Oc3cc(O)c4c(c3)O[C@H](c3ccc(O)c(O)c3)CC4=O)[C@H](O)[C@@H](O)[C@@H]2O)[C@H](O)[C@H](O)[C@H]1O | -3.85% (inactive)
13 | COc1ccc(C2(O)C(=O)Nc3ccccc32)cc1 (stereo not given) | -3.25% (inactive)
14 | CCN1CCN(C(=O)C2CCCN(S(=O)(=O)c3ccc(OC)c(OC)c3)C2)CC1 (stereo not given) | -4.36% (inactive)
15 | Cc1nn(-c2ccccc2)c(NC(=O)c2cccs2)c(-c2ccc(Cl)cc2)c1=O | -4.56% (inactive)
16 | C/C=N/NC(=O)CCCC(=O)N/N=C/C | -6.46% (inactive)
17 | CC(C)CC(O)C1CCN(C(=O)CCc2nnc(-c3ccc4c(c3)OCO4)o2)CC1 (stereo not given) | 13.8% (inactive)
18 | Cc1ccc(C(=O)NNC(=O)c2cc3cc4ccccc4nc3s2)cc1 | -2.84% (inactive)
19 | CCOC(=O)C1CCN(Cc2c(C(=O)N3CCOCC3)nc3c(C)cccn23)CC1 | -0.834% (inactive)
20 | N#C/C(=C/c1ccc(N2CCCCC2)o1)C(=O)NCCc1c[nH]c2ccccc12 | -3.38% (inactive)
21 | CCOC(=O)N1CCN(C(=O)C2CCN(S(=O)(=O)c3cc(Cl)ccc3OCC)CC2)CC1 | 11.3% (inactive)
22 | Cc1nc2ccccc2cc1OCc1ccc(F)cc1 | 37.2% (active)
23 | Cc1cccc(C)c1NC(=O)CS(=O)CC(=O)N1CCN(c2ccccc2)CC1 (stereo not given) | -5.35% (inactive)
24 | COc1cccc(NC(=S)NC(=O)c2c(Cl)c(C)nn2C)c1 | 18.3% (inactive)

Row | SMILES | max response
25 | Cc1ccc(OCC(=O)Nc2ccc(-c3nnc(-c4ccco4)o3)cc2)cc1 | 28.8% (active)
26 | Cc1ccc(NC(=O)c2cc(-c3ccccc3O)n[nH]2)cc1C | 12% (inactive)
27 | COc1ccc(C(=O)N2CCC(C(=O)Nc3ccc(C)cc3)CC2)cc1 | 4.42% (inactive)
28 | Cc1cc(C(=O)NCCc2ccc(Cl)cc2)n(-c2ccccc2)n1 | -0.868% (inactive)
29 | CCc1nnc(NC(=O)CSCc2cc(=O)n3cc(C)sc3n2)s1 | 1.44% (inactive)
30 | CC(=O)c1c(C)[nH]c(C(=O)OCC(=O)NCCC(C)C)c1C | -1.49% (inactive)
31 | COc1cccc(NC(=O)c2cc(S(=O)(=O)N3CCc4ccccc43)cn2C)c1 | -2.59% (inactive)
32 | COc1ccccc1C(=O)NNC(=O)CCN1C(=O)/C(=C\c2ccccc2)SC1=S | -3.61% (inactive)
33 | O=S(=O)(/C=C/c1ccccc1)N1CCNCC1 | 0.861% (inactive)
34 | CN1CCN(c2ccc(CNS(=O)(=O)c3cccc(F)c3)cc2)CC1 | -2.69% (inactive)
35 | Cc1cc(C(=O)NNS(=O)(=O)c2ccccc2C(F)(F)F)nn1C(C)(C)C | 7.74% (inactive)
36 | Cc1cc(=O)n2nc(N3CCCC(C(=O)NCc4ccc(Cl)cc4)C3)sc2n1 (stereo not given) | -2.2% (inactive)
37 | CC(C)Cn1cnc2c1c(=O)n(CC(=O)NN)c(=O)n2Cc1ccccc1 | 0.845% (inactive)
38 | COc1ccc(Cn2c(O)c(/C=C3/C=CC=N3)c(=O)[nH]c2=O)cc1 | 1.33% (inactive)
39 | CC(=C/c1ccccc1)/C=N/NC(=O)c1cc(C)oc1C | 34.8% (active)
40 | Oc1ccc(-c2cccc(-c3ccc(O)cc3)c2)cc1 | 29.3% (active)
41 | CCOc1ccc(NC(=O)CSc2nncn2C)cc1 | 3.07% (inactive)
42 | Cn1c(=O)c2c(nc(N/N=C/c3cccs3)n2Cc2ccc(Br)cc2)n(C)c1=O | 10.1% (inactive)
43 | Cc1ccc(SCc2c(C(=O)N/N=C/C3CC=CCC3)nnn2-c2nonc2N)cc1 (stereo not given) | -2.54% (inactive)
44 | COC(=O)c1ccc(/C=C2/C(=O)Oc3ccccc32)cc1 | -4.87% (inactive)
45 | Cc1cc(S(=O)(=O)NCc2ccccn2)c(Cl)cc1Cl | -3.82% (inactive)
46 | O=C(NCc1ccco1)c1ccc(Cn2c(=O)c3sccc3n(Cc3ccc(F)cc3)c2=O)cc1 | 0.924% (inactive)
47 | O=C(CSc1nnc2n1CCCN2)c1ccccc1 | 38.3% (active)
48 | COc1cc(SC)ccc1C(=O)N(Cc1ccccc1)c1ccccc1 | -0.326% (inactive)

Row | SMILES | max response
49 | CNC(=O)c1[nH]cnc1C(=O)N[C@@H](CC(C)C)C(=O)OC(C)(C)C | -1.12% (inactive)
50 | S=C(Nc1cccc(Cl)c1)Nc1ccc2cn[nH]c2c1 | 24.8% (active)
51 | CC(=O)/C(=N\Nc1ccc(Cl)cc1Cl)Sc1cccc2cccnc12 | 19.1% (active)
52 | COc1cc(CN(C)Cc2nc3cc(C(F)(F)F)ccc3c(=O)[nH]2)ccc1OC(F)F | 1.37% (inactive)
53 | COCCNc1ccc(-c2n[nH]c(=O)c3ccccc23)cc1[N+](=O)[O-] | -0.883% (inactive)
54 | O=C(OCc1ccccc1F)c1ccc2c(c1)OCCO2 | 33% (active)
55 | O=C(NC(=O)c1ccccc1N1CCCCC1)Nc1ccc(Br)cc1 | -3.48% (inactive)
56 | CSCCC(NS(=O)(=O)c1ccccc1F)C(=O)N1CC=C(c2ccccc2)CC1 (stereo not given) | -2.39% (inactive)
57 | CC(=O)Nc1ccc(S(=O)(=O)Nc2nccc(/C=C/c3ccccc3F)n2)cc1 | -1.75% (inactive)
58 | COc1cccc2c(C)c(C(=O)O)[nH]c12 | 33.1% (active)
59 | CCOc1cccc(/C=N/NC(=S)NCCN2CCOCC2)c1O | 9.08% (inactive)
60 | O=C(Cc1ccccc1)N1CCN(S(=O)(=O)c2ccc([N+](=O)[O-])cc2)CC1 | -3.27% (inactive)
61 | Cc1ccc(C)c(S(=O)(=O)Nc2cccc(-n3cnnn3)c2)c1 | -4.16% (inactive)
62 | CCCCOC(=O)c1ccc(NC(c2ccc(C)cc2)P(=O)(OC)OC)cc1 (stereo not given) | -2.29% (inactive)
63 | O=C(Nc1ccccc1C(=O)N1CCOCC1)c1ccc(CSc2ccccc2)cc1 | -0.894% (inactive)
64 | COCCN1CCN(C(=O)c2cc(COc3ccc(F)cc3Cl)on2)CC1 | 20.2% (active)
65 | CC[C@H](C)[C@H](NC(=O)[C@H](Cc1cnc[nH]1)NC(=O)[C@@H](N)CCC(=O)O)C(=O)N1CCC[C@H]1C(=O)N[C@@H](C)C(=O)O | -2.98% (inactive)
66 | COc1cc(CC(=O)NCc2cccs2)cc(OC)c1OC | 0.388% (inactive)
67 | Cc1ccc(-n2nc3c(c2NC(=O)c2ccc4c(c2)OCO4)CSC3)c(C)c1 | -1.7% (inactive)
68 | CCOC(=O)c1ccccc1C(=O)N1CCOCCOCCOCC1 | -3.37% (inactive)
69 | Cc1ccc(C)c(NC(=O)NNC(=O)c2ccc3ccccc3c2O)c1 | 3.4% (inactive)
70 | COc1ccc(-c2cc(C(=O)n3cnc4ccccc43)c3ccccc3n2)cc1 | 16.1% (inactive)
71 | CC1CC(C)CN(CC(=O)N2c3ccccc3CCc3ccccc32)C1 (stereo not given) | -3.85% (inactive)
72 | Cc1ccccc1OCC(=O)N(Cc1cccc(F)c1)C1CCS(=O)(=O)C1 (stereo not given) | -13% (inactive)

Row | SMILES | max response
73 | CCN(CC)c1ccc(/C=N/NC(=O)c2cnccn2)c(O)c1 | 28.1% (active)
74 | CCCc1c(C(=O)O)cnn1-c1ccc(Cl)cc1 | -0.801% (inactive)
75 | O=C(CN1C(=O)c2cccc3cccc1c23)Nc1ccccc1 | -0.618% (inactive)
76 | COc1cccc2sc(N(CCCN(C)C)C(=O)C(c3ccccc3)c3ccccc3)nc12 | -11.2% (inactive)
77 | Cc1occc1C(=O)NC1CCCN(Cc2ccc(CC(C)C)cc2)C1 (stereo not given) | 9.49% (inactive)
78 | OC(CNCC1CCCO1)Cn1c2ccc(Br)cc2c2cc(Br)ccc21 (stereo not given) | -6.3% (inactive)
79 | O=c1c2c(nc3n1CCCCC3)sc1c(O)cccc12 | 12.7% (inactive)
80 | CCCCC(C(=O)OCC(=O)c1ccc(OC)cc1)N1C(=O)c2ccccc2C1=O (stereo not given) | 1.39% (inactive)
81 | Cc1cc(O)cc(O)c1C(=O)Cc1cnn(-c2ccccc2)c1 | 14% (inactive)
82 | Cc1cc(NC(=O)COc2ccc(Cl)cc2Cl)n(CCC#N)n1 | 43.5% (active)
83 | CN(C)C(=O)c1coc2nc3ccccc3nc12 | 4.74% (inactive)
84 | NC(=O)CCN1CCN(S(=O)(=O)/C=C/c2ccccc2)CC1 | -9.41% (inactive)
85 | C[C@H](NC(=O)c1nc[nH]c1C(=O)NCC(=O)OC(C)(C)C)c1ccccc1 | 3.3% (inactive)
86 | O=C1CCC(C(=O)N2CCC(O)(c3ccccc3)CC2)CN1CCc1ccccc1 (stereo not given) | -0.943% (inactive)
87 | CCn1c(CNc2ccc(OC)cc2)nnc1SCC(=O)c1ccc(OC)cc1 | 25.8% (active)
88 | Cc1ccc(C(=O)Nc2ccccc2C(=O)NC2CCCCC2)cc1S(=O)(=O)N1CCOCC1 | 12% (inactive)
89 | Cc1cccc(OCC(=O)Nc2ccc(NC(=O)c3ccco3)c(C)c2)c1 | 6.82% (inactive)
90 | COc1ccc(Cl)cc1CSc1ncn[nH]1 | 1.38% (inactive)
91 | Cc1ccc(-c2cc(N)on2)cc1 | 21% (active)
92 | CCN(CC)P(=O)(Nc1ccc(SC(F)F)cc1)c1ccc(N(C)C)cc1NC(=O)c1ccco1 (stereo not given) | 11.5% (inactive)
93 | C/C(CC(=O)Nc1ccc(Cl)cc1)=N\NC(=O)C(=O)NCCO | 7.42% (inactive)
94 | Cc1noc(C)c1-c1ccc2ncnc(NC(C)c3ccco3)c2c1 (stereo not given) | 14.8% (inactive)
95 | C#CCOc1ccc(/C=C2/C(=O)ON=C2C)cc1OCC | 3.92% (inactive)
